Assay [1] in a line: NS1 protein of Zika virus - qHTS assay to identify small molecule inhibitors in human HEK 293 cells (AID 1347053). Note: series mostly up to about 46 µM; nearly all actives have a fitted effect of over 55% in size. Put shortly: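 HEK 293; 20 h pre-culture, 37 C/5% CO2; cpd 1 h pre-infection; ZIKV MR766, MOI = 0.5, 24 h, 37 C; TR-FRET NS1 readout (two anti-NS1 Abs); norm. to no-virus vs infected.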
Assay [2] in a line: qHTS of pediatric cancer cell lines to identify multiple opportunities for drug repurposing: Primary screen for TC32 cells (AID 1347089). Note: nearly all actives have a fitted effect of over 60% in size. Note: potency is the fitted concentration of half-maximal effect. Put shortly: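 Luminescent CellTiter-Glo read-out of metabolically active TC32 cells after 48 h compound exposure. Primary: MIPE 11-point, 0.78 nM–46 µM; NPC 8-point, 0.59 nM–46 µM. Confirmatory: 11-point dilutions.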
Assay [3] is described as follows: qHTS of pediatric cancer cell lines to identify multiple opportunities for drug repurposing: Primary screen for DAOY cells (AID 1347090). Note: nearly all actives have a fitted effect of over 55% in size. Note: potency is the fitted concentration of half-maximal effect. Put shortly: (§1)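 Eight- or eleven-point concentration series, 48 h treatment at 37 degrees C in growth media; readout CellTiter-Glo luminescence. Potency and efficacy were taken from the concentration-response curves.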
Assay [4] can be described thus: qHTS of pediatric cancer cell lines to identify multiple opportunities for drug repurposing: Primary screen for A673 cells (AID 1347092). Note: nearly all actives have a fitted effect of over 45% in size. Note: potency is the fitted concentration of half-maximal effect. The gist of the method:
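A673 cells (500-1,000 cells/well in growth media) were pre-incubated 5 h at 37 degrees C, then exposed to compounds for 48 h. Viability was read as CellTiter-Glo luminescence; concentration-response curves came directly from the primary screen.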

Assay [5] can be described thus: qHTS of pediatric cancer cell lines to identify multiple opportunities for drug repurposing: Primary screen for SK-N-MC cells (AID 1347093). Note: potency is the fitted concentration of half-maximal effect. The gist of the method:
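Metabolically active cells were quantified by ATP-dependent luminescence (CellTiter-Glo, 15 min at room temperature) following 48 h treatment. Cells had been plated at 500-1,000 per well and settled for 5 h beforehand.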

The nature of assay [6]: qHTS of pediatric cancer cell lines to identify multiple opportunities for drug repurposing: Primary screen for BT-37 cells (AID 1347094). Note: potency is the fitted concentration of half-maximal effect. Put shortly: (§2)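 Cells plated at 500-1,000/well in growth medium, compounds added after 5 h. MIPE tested at 11 points (from 0.78 nM), NPC at 8 points (from 0.59 nM). CellTiter-Glo luminescence after 48 h; concentration-response curves from primary screen.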

A short description of assay [7]: qHTS of pediatric cancer cell lines to identify multiple opportunities for drug repurposing: Primary screen for U-2 OS cells (AID 1347096). Note: nearly all actives have a fitted effect of over 50% in size. Note: potency is the fitted concentration of half-maximal effect. The gist of the method:
(§3)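 Cells (500-1,000/well) in growth media were settled 5 h at 37 degrees C, then given compounds for 48 h. Viability was read as CellTiter-Glo luminescence. Primary runs used MIPE at 11 points (0.78 nM-46 µM) and NPC at 8 points (0.59 nM-46 µM); follow-ups used 11 points.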

Assay [8] is described as follows: qHTS of pediatric cancer cell lines to identify multiple opportunities for drug repurposing: Primary screen for Saos-2 cells (AID 1347097). Note: nearly all actives have a fitted effect of over 40% in size. Note: potency is the fitted concentration of half-maximal effect. Put shortly: as §2
Assay [9] in a line: qHTS of pediatric cancer cell lines to identify multiple opportunities for drug repurposing: Primary screen for SK-N-SH cells (AID 1347098). Note: nearly all actives have a fitted effect of over 65% in size. Note: potency is the fitted concentration of half-maximal effect. The gist of the method: (§4)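 Cells (500-1,000/well) rested 5 h, then received compounds for 48 h; metabolically active cells were measured by CellTiter-Glo luminescence. Final concentrations spanned up to 46 µM (MIPE, 11-point) or 0.59 nM-46 µM (NPC, 8-point) in primary screens, 11-point in follow-ups.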

Assay [10] in a line: qHTS of pediatric cancer cell lines to identify multiple opportunities for drug repurposing: Primary screen for LAN-5 cells (AID 1347100). The gist of the method: as §3
The nature of assay [11]: qHTS of pediatric cancer cell lines to identify multiple opportunities for drug repurposing: Primary screen for BT-12 cells (AID 1347101). Note: nearly all actives have a fitted effect of over 25% in size. Note: potency is the fitted concentration of half-maximal effect. The gist of the method: as §4
Assay [12] in a line: qHTS of pediatric cancer cell lines to identify multiple opportunities for drug repurposing: Primary screen for Rh18 cells (AID 1347102). Note: nearly all actives have a fitted effect of over 65% in size. The gist of the method:
as §3

The nature of assay [13]: qHTS of pediatric cancer cell lines to identify multiple opportunities for drug repurposing: Primary screen for OHS-50 cells (AID 1347103). Note: nearly all actives have a fitted effect of over 40% in size. Note: potency is the fitted concentration of half-maximal effect. Put shortly: as §4
Assay [14] is described as follows: qHTS of pediatric cancer cell lines to identify multiple opportunities for drug repurposing: Primary screen for RD cells (AID 1347104). Note: nearly all actives have a fitted effect of over 55% in size. Note: potency is the fitted concentration of half-maximal effect. Put shortly:
as §2

A short description of assay [15]: qHTS of pediatric cancer cell lines to identify multiple opportunities for drug repurposing: Primary screen for NB-EBc1 cells (AID 1347095). Put shortly: as §2
Assay [16] in a line: qHTS of pediatric cancer cell lines to identify multiple opportunities for drug repurposing: Primary screen for NB1643 cells (AID 1347099). Note: nearly all actives have a fitted effect of over 50% in size. The gist of the method: as §2
Assay [17] can be described thus: qHTS of pediatric cancer cell lines to identify multiple opportunities for drug repurposing: Primary screen for SJ-GBM2 cells (AID 1347091). The gist of the method: as §1

Structures are written as SMILES. Results filed as inconclusive are left out. Active and inactive are the calls of the source. Calls come from the whole dose curve; as a rule, active = well fitted curve in the direction sought with a large enough effect; inconclusive = small, poorly fitted or top-dose-only effect, or another doubt; inactive = no such curve, though single readings can be large; an effect the other way counts as inactive or inconclusive. Numbered stars: 1 amine (or outer) side, 2 acyl side, 3 side chain; on linkers, the order of the positions; unused ones are H or OH. Bridge positions count the residues as written; N and C are the ends. Square brackets hold non-standard residues; d marks the D form. Peptide text beside a SMILES is read from it. I, II: the chains in the order shown. Actinocin(9to1) = Cc1c2oc3c(C)ccc(C(=O)[*:1])c3nc-2c(C(=O)[*:2])c(N)c1=O; NMeV = CN[C@H](C(=O)O)C(C)C; Sar = CNCC(=O)O

As for `CC(=O)Nc1c(I)cc(I)c(C(=O)O)c1I`, the Potency entry in assay [1], in assay [2], in assay [3], in assay [4], in [5] and in assay [6] was “inactive” throughout. Also, the Potency result in assay [7], in assay [8], in assay [9], in assay [10], in [11] and in assay [12] was “inactive” in each case. Also, the Potency entry in [13] and in assay [14] was “inactive” in each case.

With `CC(=O)OCC(=O)[C@@]1(O)CC[C@H]2[C@@H]3CCC4=CC(=O)C=C[C@]4(C)[C@H]3[C@@H](O)C[C@@]21C`, the Potency result in assay [1], in [2], in assay [3], in assay [4], in assay [5] and in assay [6] was “inactive” throughout. The Potency entry in assay [15], in [7], in assay [8], in [9], in assay [10] and in assay [11] was “inactive” throughout. The Potency result in assay [12] was “inactive”.

As for `O=C(O)CNC(=O)c1ccccc1`, the Potency result in assay [1], in [2], in assay [3], in assay [4], in assay [5] and in assay [6] was “inactive” in each case. The Potency entry in assay [7], in [8], in assay [9], in [16], in assay [10] and in assay [11] was “inactive” each time. Besides, the Potency entry in assay [12], in assay [13] and in [14] was “inactive” each time.

Regarding `CCN(CC)C(=O)/C(C#N)=C/c1cc(O)c(O)c([N+](=O)[O-])c1`, the Potency result in assay [1], in assay [2], in assay [3], in assay [4], in [5] and in assay [7] was “inactive” in each case. Further, the Potency result in assay [8], in assay [9], in assay [16], in [12] and in assay [14] was “inactive” in each case.

For the compound `CC(=O)OCC(=O)NCCCOc1cccc(CN2CCCCC2)c1`, the Potency result in [1], in assay [2], in assay [3], in [4], in assay [5] and in assay [6] was “inactive” in each case. Besides, the Potency entry in assay [15], in [7], in [8], in [9], in assay [16] and in assay [10] was “inactive” each time. Also, the Potency result in assay [11], in assay [12], in assay [13] and in assay [14] was “inactive” throughout.

As to `CCN(CCCCOC(=O)c1ccc(OC)c(OC)c1)C(C)Cc1ccc(OC)cc1` (stereo not drawn), the Potency result in assay [1], in assay [2], in [3], in assay [4], in [5] and in assay [15] was “inactive” in each case. Moreover, the Potency entry in assay [7], in assay [16] and in assay [12] was “inactive” each time.

Regarding `C[C@@H](CN(C)C)CN1c2ccccc2Sc2ccccc21`, the Potency result in [1], in [2], in assay [3], in assay [17], in assay [5] and in [7] was “inactive” in each case. Moreover, the Potency result in assay [16] and in [10] was “inactive” throughout.

Turning to `CCCCN1CCCC1C(=O)Nc1c(C)cc(C)cc1C` (stereo not drawn), the Potency result in assay [1], in assay [2], in [3], in [4], in assay [5] and in assay [6] was “inactive” in each case. Moreover, the Potency entry in assay [15], in assay [7], in assay [9], in assay [16], in [10] and in [11] was “inactive” in each case. For the same compound, the Potency entry in assay [12] and in assay [14] was “inactive” throughout.

With `Cc1c2oc3c(C)ccc(C(=O)N[C@@H]4C(=O)N[C@H](C(C)C)C(=O)N5CCC[C@H]5C(=O)N(C)CC(=O)N(C)[C@@H](C(C)C)C(=O)O[C@@H]4C)c3nc-2c(C(=O)N[C@@H]2C(=O)N[C@H](C(C)C)C(=O)N3CCC[C@H]3C(=O)N(C)CC(=O)N(C)[C@@H](C(C)C)C(=O)O[C@@H]2C)c(N)c1=O` (I: T[dV]P[Sar][NMeV] / II: T[dV]P[Sar][NMeV]; ester I:1-I:C, II:1-II:C; linker I:N-II:N via Actinocin(9to1)), the Potency result in [1], in assay [15] and in assay [10] was “inactive” each time. Further, the Potency was 0.0149 µM (active) in assay [2]; 0.0211 µM (active) in assay [3]; 0.0042 µM (active) in [4]; 0.0027 µM (active) in assay [5]; 0.0028 µM (active) in assay [6]; 0.0422 µM (active) in assay [7]. Moreover, the Potency in assay [8] is 0.0841 µM (active); in assay [9], 0.0034 µM (active); in assay [11] it was 0.0069 µM (active); in [13] it was 0.0347 µM (active); in assay [14], 0.0133 µM (active).

Consider `OCc1ccccc1O`, for which the Potency entry in assay [1], in assay [2], in assay [3], in [4], in assay [5] and in assay [6] was “inactive” throughout. The Potency entry in assay [7], in assay [8], in assay [9], in assay [16], in [10] and in assay [11] was “inactive” in each case. Also, the Potency result in [12] and in [14] was “inactive” each time.
